Records with an inconclusive call do not appear. The source made the active and inactive calls. Unless noted, the call rests on the fitted dose curve; in most records, active means well fitted curve in the direction sought with a large enough effect; inconclusive means small, poorly fitted or top-dose-only effect, or another doubt; inactive means no such curve, though single readings can be large; an effect the other way counts as inactive or inconclusive.
What was measured:
[1] = target: Glucocorticoid receptor (Homo sapiens) (UniProt P04150); assay: qHTS assay for small molecule agonists of glucocorticoid receptor signaling (AID 588532; active means well fitted curve in the direction sought with a large enough effect in the signal ratio, with a control signal flat; the % refers to the signal ratio;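 further: 100% = dexamethasone at 0.1 µM and 0% = DMSO only wells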); details: HeLa MMTV-bla, beta-lactamase ratio, agonist, 18 h; stronger effect = higher value; percent of dexamethasone control, DMSO zero
Chain of Glucocorticoid receptor (Homo sapiens) (P04150 whole entry, looked up): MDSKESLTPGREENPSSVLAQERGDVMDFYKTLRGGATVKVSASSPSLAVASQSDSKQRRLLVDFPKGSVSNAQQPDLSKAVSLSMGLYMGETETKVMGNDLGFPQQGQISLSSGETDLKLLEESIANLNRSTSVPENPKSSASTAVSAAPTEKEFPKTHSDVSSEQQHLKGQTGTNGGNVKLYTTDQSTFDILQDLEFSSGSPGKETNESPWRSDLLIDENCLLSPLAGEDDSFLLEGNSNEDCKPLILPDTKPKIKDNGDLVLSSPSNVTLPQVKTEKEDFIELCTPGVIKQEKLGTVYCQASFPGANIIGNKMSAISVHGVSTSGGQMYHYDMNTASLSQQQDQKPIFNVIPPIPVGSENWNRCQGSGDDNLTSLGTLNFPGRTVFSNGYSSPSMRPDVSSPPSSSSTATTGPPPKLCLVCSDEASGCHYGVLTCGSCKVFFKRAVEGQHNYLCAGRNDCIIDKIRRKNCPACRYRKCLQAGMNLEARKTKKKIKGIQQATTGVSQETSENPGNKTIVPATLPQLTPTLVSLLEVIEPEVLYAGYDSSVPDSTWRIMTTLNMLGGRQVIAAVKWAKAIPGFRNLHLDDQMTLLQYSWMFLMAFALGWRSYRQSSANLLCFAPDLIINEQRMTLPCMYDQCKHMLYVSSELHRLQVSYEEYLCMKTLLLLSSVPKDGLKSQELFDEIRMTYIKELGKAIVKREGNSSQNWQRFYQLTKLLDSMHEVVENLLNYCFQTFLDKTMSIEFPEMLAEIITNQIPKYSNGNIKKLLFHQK
Summary of the method: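 Titration series, up to 92 uM, applied to GRE-bla HeLa cells for 18 h at 37 C. Detection by CCF4 FRET substrate after 2 h at RT.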

[2] = qHTS assay for small molecule antagonists of peroxisome proliferator-activated receptor delta signaling (AID 588535); details: HEK293T PPARd-UAS-bla, beta-lactamase FRET ratio, 18 h; 460 nm channel;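 further: cells co-treated with a PPAR-delta agonist as stimulator during compound exposure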
Summary of the method: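 Reporter: UAS-bla under PPAR-delta response element, HEK293T host. Medium: 2% charcoal/dextran FBS. Dosing: titration, 18 hrs, 37 C. Detection: CCF4, 2 hrs RT, 405 ex/460 and 530 em.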

[3] = target: Vitamin D3 receptor (Homo sapiens) (UniProt P11473); assay: qHTS assay for small molecule antagonists of vitamin D receptor signaling (AID 588541; calls by dose curve;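 further: receptor activated by calcitriol during compound treatment; on the % scale 0 is the no-effect control and ±100 the full control effect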); details: HEK293T VDR-UAS-bla, beta-lactamase ratio, antagonist mode; series mostly up to 76.7 µM
Chain of Vitamin D3 receptor (Homo sapiens) (P11473 whole entry, looked up): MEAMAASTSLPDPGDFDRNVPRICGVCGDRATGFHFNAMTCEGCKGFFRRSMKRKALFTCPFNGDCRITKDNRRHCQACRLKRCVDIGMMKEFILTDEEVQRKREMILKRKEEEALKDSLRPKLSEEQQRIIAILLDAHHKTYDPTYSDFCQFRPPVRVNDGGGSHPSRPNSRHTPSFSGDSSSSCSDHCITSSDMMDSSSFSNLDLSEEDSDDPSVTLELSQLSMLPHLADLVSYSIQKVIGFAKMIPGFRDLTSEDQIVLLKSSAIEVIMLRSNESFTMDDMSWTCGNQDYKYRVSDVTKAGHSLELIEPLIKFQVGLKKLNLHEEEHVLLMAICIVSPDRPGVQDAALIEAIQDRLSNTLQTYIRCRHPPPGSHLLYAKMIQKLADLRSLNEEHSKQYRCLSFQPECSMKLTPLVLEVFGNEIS
Summary of the method: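 VDR-UAS-bla HEK293T cells (2000/well, 2% charcoal-stripped FBS) were treated with titrated compounds plus 1-alpha,25-dihydroxyvitamin D3 (50 nM or 3 nM final) for 16 h at 37 C. CCF4 beta-lactamase fluorescence was read; Hill fits gave IC50.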

[4] = target: Vitamin D3 receptor (Homo sapiens) (UniProt P11473); assay: qHTS assay for small molecule agonists of vitamin D receptor signaling (AID 588543; calls by dose curve;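 further: 0% = DMSO basal and 100% = reference agonist control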); details: HEK293T VDR-UAS-bla, beta-lactamase ratio, 16 h; series mostly up to 76.8 µM
Summary of the method: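 GeneBLAzer VDR-UAS-bla HEK293T cells in 2% charcoal-stripped FBS medium were dosed with compound titrations for 16 h at 37 °C; CCF4 β-lactamase readout (405 nm ex, 460/530 nm em). EC50 and efficacy from Hill fits, normalized to 50 nM calcitriol (100%) and DMSO (0%).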

[5] = target: Thyroid hormone receptor beta (Homo sapiens) (UniProt P10828); assay: qHTS assay for small molecule agonists of thyroid hormone receptor beta signaling (AID 588545; calls by dose curve;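 further: 0% = DMSO only and 100% = 10 nM T3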); details: TR-UAS-bla GripTite HEK 293, beta-lactamase ratio, agonist mode, 18 h; series mostly up to 76.7 µM
Chain of Thyroid hormone receptor beta (Homo sapiens) (P10828 whole entry, looked up): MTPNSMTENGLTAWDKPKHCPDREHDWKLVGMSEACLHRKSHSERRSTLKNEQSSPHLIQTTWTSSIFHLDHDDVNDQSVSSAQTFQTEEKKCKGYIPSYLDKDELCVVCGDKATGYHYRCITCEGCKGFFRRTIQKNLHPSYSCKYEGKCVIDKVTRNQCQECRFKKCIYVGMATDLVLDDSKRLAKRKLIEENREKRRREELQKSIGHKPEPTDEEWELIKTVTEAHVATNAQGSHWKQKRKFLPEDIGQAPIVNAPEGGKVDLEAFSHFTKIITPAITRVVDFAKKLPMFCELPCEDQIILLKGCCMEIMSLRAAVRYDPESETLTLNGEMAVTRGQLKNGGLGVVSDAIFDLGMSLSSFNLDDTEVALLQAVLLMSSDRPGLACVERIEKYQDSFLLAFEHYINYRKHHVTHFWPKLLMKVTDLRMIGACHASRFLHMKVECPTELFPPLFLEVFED
Summary of the method: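 Beta-lactamase reporter activity under TR response element control is measured in HEK 293 cells after 18 hrs compound exposure. Signal is ratiometric CCF4 fluorescence, 460/530 nm.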

[6] = qHTS assay for small molecule activators of the p53 signaling pathway (AID 651743; active means well fitted activation curve with a large enough effect in the signal ratio, not every such curve was filed as active; the % refers to the signal ratio; further: % of control where 0% means no effect); details: HCT-116 p53RE-bla, beta-lactamase FRET ratio, 16 h; activation: stronger effect = higher value
Summary of the method: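 Cell-based beta-lactamase reporter (p53 response elements, HCT-116 background). After a 5-hour preincubation, cells received compound for 16 hours at 37 C; substrate development ran 2 hours at room temperature.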

[7] = qHTS assay for environmental chemicals that activate the Aryl hydrocarbon Receptor (AhR) signaling pathway (AID 651777); details: 1A2-DRE human hepatoma cells, luciferase, 24 h; activation: stronger effect = higher value; further: % of control where 0% means no effect; nearly all actives have a fitted effect of over 15% in size
Summary of the method: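 Reporter gene assay: hepatoma cells with DRE/CYP1A2-luciferase, 24 hr compound incubation at 37 C, 5% CO2, luminescence after One-Glo (30 min, RT).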

[8] = target: Peroxisome proliferator-activated receptor alpha (Homo sapiens) (UniProt Q07869); assay: qHTS assay for small molecule agonists of the peroxisome proliferator-activated receptor alpha (PPARalpha) signaling pathway (AID 651778); details: PathHunter PPARalpha complementation, chemiluminescence, 6 h; max response: stronger effect = higher value; further: potency means the concentration at half of the fitted maximal effect; on max response: % of control where 0% means no effect
Chain of Peroxisome proliferator-activated receptor alpha (Homo sapiens) (Q07869 whole entry, looked up): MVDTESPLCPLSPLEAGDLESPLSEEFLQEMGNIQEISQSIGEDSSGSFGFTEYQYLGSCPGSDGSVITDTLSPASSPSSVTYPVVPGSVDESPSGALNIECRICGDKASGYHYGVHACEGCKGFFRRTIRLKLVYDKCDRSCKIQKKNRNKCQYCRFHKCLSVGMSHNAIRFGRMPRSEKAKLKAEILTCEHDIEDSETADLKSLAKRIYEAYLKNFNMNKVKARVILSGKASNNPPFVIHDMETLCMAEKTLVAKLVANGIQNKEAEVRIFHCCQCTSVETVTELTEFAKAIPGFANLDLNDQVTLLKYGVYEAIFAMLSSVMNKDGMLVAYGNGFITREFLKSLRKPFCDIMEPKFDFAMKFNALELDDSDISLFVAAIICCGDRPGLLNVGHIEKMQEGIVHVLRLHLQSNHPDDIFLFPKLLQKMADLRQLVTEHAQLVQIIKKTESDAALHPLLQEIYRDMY
Summary of the method: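 Cells plated at 2,000/well and held overnight at 37 C, 5% CO2, then compound added by pin tool for 6 hr; after PathHunter detection reagent and 60 min at room temperature, chemiluminescence from enzyme complementation was read.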

[9] = qHTS assay for small molecule agonists of the antioxidant response element (ARE) signaling pathway measured by Nrf2-dependant transcriptional activity - cell viability counter screen (AID 720653; active means well fitted curve in the direction sought with a large enough effect in the repeat runs; an effect the other way counts as inactive or inconclusive; further: on the % scale 0 is the no-effect control and ±100 the full control effect); details: ARE-bla HepG2 viability, CellTiter-Glo ATP luminescence, 16 h; max response: stronger effect = lower value
Summary of the method: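 ARE-bla HepG2 cells (2,000/well) rested 5 hrs at 37C/5% CO2, then exposed to compounds in DMSO for 16 hrs. Viability was read in the same wells as intracellular ATP by luminescence, 30 min at room temperature after reagent addition.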

[10] = qHTS assay for cell viability of HEK293 cells (AID 743288); details: ATP luminescence (CellTiter-Glo), 18 h; max response: stronger effect = lower value; further: on the % scale 0 is the no-effect control and ±100 the full control effect; nearly all actives have a fitted effect of over 50% in size
Summary of the method: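 Parental HEK293 cells were seeded at 2,000 cells/well, rested at least 5 h at 37 C, then exposed to compounds in DMSO for 18 h at 37 C. Viability was read as ATP-dependent luciferase luminescence after 30 min at room temperature.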

[11] = qHTS assay for cell viability of the p53RE-bla HCT-116 cell line (AID 743292); details: p53RE-bla HCT-116 viability, ATP luminescence, 16 h; series mostly up to 95 µM; further: on the % scale 0 is the no-effect control and ±100 the full control effect; nearly all actives have a fitted effect of over 55% in size
Summary of the method: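 ATP-based luminescence, 16 h compound exposure at 37 C, p53RE-bla HCT-116 cells at 4,000/well.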

[12] = target: Glucocorticoid receptor (Homo sapiens) (UniProt P04150); assay: qHTS assay for small molecule antagonists of glucocorticoid receptor signaling (AID 588533; active means well fitted inhibition curve with a large enough effect in the signal ratio, with a control signal flat, not every such curve was filed as active; the % refers to the signal ratio;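 further: cells stimulated with 2 nM dexamethasone as agonist; on the % scale 0 is the no-effect control and ±100 the full control effect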); details: HeLa MMTV-bla, GRE beta-lactamase ratio, antagonist mode, 18 h; series mostly up to 76.8 µM
Summary of the method: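 Antagonist-mode qHTS: compound titrations added to GRE-bla HeLa cells, then dexamethasone 2 nM final; 18 h, 37 C. CCF4 FRET fluorescence normalized to dexamethasone and DMSO; IC50 from Hill fit.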

[13] = qHTS assay for small molecule antagonists of retinoid X receptor alpha signaling (AID 588546; active means well fitted inhibition curve with a large enough effect in the signal ratio, with a control signal flat, not every such curve was filed as active; the % refers to the signal ratio;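 further: cells stimulated with 9-cis-retinoic acid as agonist; on the % scale 0 is the no-effect control and ±100 the full control effect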); details: HEK293T RXRa-UAS-bla, beta-lactamase ratio, antagonist mode; measured here: W530 green channel, cytotoxicity proxy
Summary of the method: (§1)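 Beta-lactamase reporter inhibition, read as CCF4 fluorescence ratio (ex 405, em 460/530 nm) after 2 h at RT. HEK293T UAS-bla cells, 2500/well, were stimulated with 9-cis-RA at 500 or 100 nM final alongside test compound for 18 h at 37 C.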

[14] = target: Retinoic acid receptor RXR-alpha (Homo sapiens) (UniProt P19793); assay: as above; details: HEK293T RXRa-UAS-bla, beta-lactamase ratio, antagonist mode
Chain of Retinoic acid receptor RXR-alpha (Homo sapiens) (P19793 whole entry, looked up): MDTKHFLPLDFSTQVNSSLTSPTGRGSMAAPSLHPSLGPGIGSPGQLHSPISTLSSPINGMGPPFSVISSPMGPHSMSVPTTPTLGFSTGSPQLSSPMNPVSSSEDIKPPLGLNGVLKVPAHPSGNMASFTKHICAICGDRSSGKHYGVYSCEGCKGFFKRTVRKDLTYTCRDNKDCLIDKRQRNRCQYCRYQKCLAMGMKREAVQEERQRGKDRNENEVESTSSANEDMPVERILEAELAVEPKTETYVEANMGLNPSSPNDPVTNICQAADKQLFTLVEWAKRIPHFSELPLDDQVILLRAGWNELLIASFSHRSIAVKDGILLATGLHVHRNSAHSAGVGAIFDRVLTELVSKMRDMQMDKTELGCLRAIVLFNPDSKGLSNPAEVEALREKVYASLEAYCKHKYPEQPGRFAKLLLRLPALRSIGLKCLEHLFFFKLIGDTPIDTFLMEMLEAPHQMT
Summary of the method: as §1

[15] = qHTS assay for small molecule agonists of the antioxidant response element (ARE) signaling pathway (AID 651741; active means well fitted activation curve with a large enough effect in the signal ratio; the % refers to the signal ratio; further: potency means the concentration at half of the fitted maximal effect; on activation: % of control where 0% means no effect); details: HepG2 ARE-bla reporter, beta-lactamase FRET ratio, 16 h; series mostly up to 96 µM
Summary of the method: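 Compounds in DMSO are pinned onto HepG2 ARE-bla cells (2,000/well) that were preincubated 5 h; plates stay 16 h at 37 C, then beta-lactamase activity is detected with LiveBLAzer B/G substrate by fluorescence.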

[16] = target: Nuclear receptor subfamily 1 group I member 2 (Rattus norvegicus) (UniProt Q9R1A7); assay: qHTS assay for small molecule activators of the rat pregnane X receptor (rPXR) signaling pathway (AID 651751; call rule not given here; further: 0% is about no effect); details: rPXR reporter cells, luciferase (One-Glo), 24 h
Chain of Nuclear receptor subfamily 1 group I member 2 (Rattus norvegicus) (Q9R1A7 whole entry, looked up): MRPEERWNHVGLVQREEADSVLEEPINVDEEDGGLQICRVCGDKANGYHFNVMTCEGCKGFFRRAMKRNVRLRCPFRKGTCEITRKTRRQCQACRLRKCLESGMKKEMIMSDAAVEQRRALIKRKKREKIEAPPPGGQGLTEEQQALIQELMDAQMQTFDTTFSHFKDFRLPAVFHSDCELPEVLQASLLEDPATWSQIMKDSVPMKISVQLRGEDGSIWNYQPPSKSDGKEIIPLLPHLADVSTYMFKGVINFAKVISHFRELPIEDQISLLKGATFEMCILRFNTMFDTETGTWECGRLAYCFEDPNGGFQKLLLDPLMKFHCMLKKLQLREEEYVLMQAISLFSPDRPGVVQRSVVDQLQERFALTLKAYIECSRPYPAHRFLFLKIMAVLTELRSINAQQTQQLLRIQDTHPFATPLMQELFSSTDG

[17] = qHTS assay for small molecule agonists of retinoid X receptor alpha signaling (AID 588544; calls by dose curve;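 on activation: 0% = DMSO basal wells and 100% = reference agonist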); details: HEK293T RXRa-UAS-bla, beta-lactamase reporter, 18 h; 530 nm emission
[18] = target: Retinoic acid receptor RXR-alpha (Homo sapiens) (UniProt P19793); assay: as above; details: HEK293T RXRa-UAS-bla, beta-lactamase reporter, 18 h; series mostly up to 76.7 µM
[19] = qHTS assay for small molecule agonists of the antioxidant response element (ARE) signaling pathway measured by Nrf2-dependant transcriptional activity (AID 720636; active means well fitted curve in the direction sought with a large enough effect in the repeat runs; an effect the other way counts as inactive or inconclusive;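 further: HepG2 cells with an ARE-driven luciferase reporter; % of control where 0% means no effect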); details: ARE-luc HepG2, Nrf2 luciferase reporter, 16 h; series mostly up to 92.4 µM
Summary of the method: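 Nrf2-dependent transcription is measured in ARE-luc HepG2 cells: compound is applied for 16 hr at 37 C after a 6 hr attachment period, and luciferase activity is quantified by luminescence using ONE-Glo.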

[20] = qHTS assay for small molecule activators of the human pregnane X receptor (PXR) signaling pathway (AID 720659; call rule not given here; further: 0% is about no effect); details: DPX-2 HepG2 CYP3A4-luciferase, 24 h; series mostly up to 92.3 µM

CCCCCCCCCCCC[N+](C)(C)[O-]
inactive: activation [1] 6.56% | Potency [3] | outcome [4] | Potency [5] | activation [6] 1.24% | activation [7] 9.07% | max response [8] 0.14% | max response [9] -6.24% | max response [10] -22.6% | Potency [11]
-19.7%: max response [2]

O=C1NC(=O)C(Cc2ccc(OCCN3COc4ccccc4C3=O)cc2)S1 (centres undefined)
active: Potency [15] 48.6 µM | Potency [8] 17.8 µM
inactive: activation [1] 5.15% | Potency [12] | Potency [5] | max response [14] -11.1% | activation [6] 0.726% | activation [7] 13.4% | max response [9] -6.38% | max response [10] -10.2% | Potency [11] | max response [16] 1.08%
33.2%: max response [13]

CO[Si](CCCOCC1CO1)(OC)OC (centres undefined)
-4.61%: max response [13]
37.6%: max response [2]
inactive: activation [1] -3.61% | Potency [12] | Potency [3] | outcome [4] | Potency [18] | Potency [5] | max response [14] -3% | Potency [15] | activation [6] 1.09% | activation [7] -0.88% | Potency [19] | max response [9] -2.05% | max response [10] -2.39% | Potency [11]
-16.2%: max response [17]
active: Potency [8] 39.8 µM

CCCCC(CC)COC(=O)c1ccc(C(=O)OCC(CC)CCCC)cc1 (centres undefined)
-8.11%: max response [17]
-7.23%: max response [13]
inactive: Potency [18] | Potency [5] | max response [14] 5.51% | Potency [15] | activation [6] 0.101% | activation [7] -2.7% | max response [9] -17% | max response [10] -13.5% | Potency [11] | max response [16] -0.0794% | outcome [20]
-1.09%: max response [2]

CCOc1ccc(NC(=O)OC(C)C)cc1OCC
-3.73%: max response [13]
-29.8%: max response [2]
inactive: activation [1] -6.81% | Potency [12] | outcome [4] | Potency [5] | max response [14] -21.6% | Potency [15] | activation [6] -0.775% | activation [7] 2.6% | max response [8] 2.76% | Potency [19] | max response [9] -3.59% | max response [10] -5.68% | Potency [11] | max response [16] 10.3%

NC(=O)Cc1cccc2ccccc12
-2.89%: max response [17]
36.8%: max response [2]
0.786%: max response [13]
inactive: activation [1] -1.98% | Potency [12] | Potency [18] | max response [14] -14.7% | Potency [15] | activation [6] 1.36% | activation [7] 4.55% | max response [8] -0.179% | Potency [19] | max response [9] -4.7% | max response [10] -7.9% | Potency [11] | max response [16] -0.261% | outcome [20]

CN(C)CCOCCN(C)C
-5.51%: max response [13]
1.75%: max response [17]
inactive: activation [1] 11.4% | Potency [12] | Potency [3] | outcome [4] | Potency [18] | Potency [5] | max response [14] -8.75% | Potency [15] | activation [6] -2.29% | activation [7] -2.36% | max response [8] -0.21% | Potency [19] | max response [9] -2.1% | max response [10] -5.76% | Potency [11] | max response [16] 0.876% | outcome [20]
2.82%: max response [2]

Source: PubChem BioAssay (NCATS)
